The record followed here is PubChem BioAssay AID1851 (National Center for Advancing Translational Sciences (NCATS), 2009).

The structures appear in SMILES notation. Out of some 16,000 compounds screened, about 5,800 (36%) were called active. About 23% were inconclusive and are not listed. The list shows a part of the results. Unmarked numbers belong to inactive results. Calls follow the shape of the dose curve; as a rule, active = well fitted curve in the direction sought with a large enough effect; inconclusive = small, poorly fitted or top-dose-only effect, or effect the other way; inactive = no such curve, though single readings can be large or run the other way.
% is scaled to controls: 0 for no effect and ±100 for the full control effect.

Sequence of Cytochrome P450 2C19 (Homo sapiens) (P33261 whole entry, looked up): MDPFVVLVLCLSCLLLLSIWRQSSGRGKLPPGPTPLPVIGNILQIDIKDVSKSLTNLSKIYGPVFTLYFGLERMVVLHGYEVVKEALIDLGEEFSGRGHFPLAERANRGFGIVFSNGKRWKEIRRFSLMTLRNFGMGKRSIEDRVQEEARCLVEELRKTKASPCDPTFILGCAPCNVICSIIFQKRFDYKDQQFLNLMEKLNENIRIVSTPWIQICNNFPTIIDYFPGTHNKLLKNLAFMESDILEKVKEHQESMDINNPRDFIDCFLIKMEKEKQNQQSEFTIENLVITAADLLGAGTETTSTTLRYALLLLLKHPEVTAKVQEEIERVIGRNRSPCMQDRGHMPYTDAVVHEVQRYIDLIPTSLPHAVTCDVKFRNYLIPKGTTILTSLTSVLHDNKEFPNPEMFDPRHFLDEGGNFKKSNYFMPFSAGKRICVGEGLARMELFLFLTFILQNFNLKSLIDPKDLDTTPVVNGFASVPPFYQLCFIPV

The test addresses Cytochrome P450 2C19 (Homo sapiens) (UniProt P33261). Kind of test: Cytochrome panel assay with activity outcomes. To be noted: recombinant CYP, pro-luciferin dealkylation, luminescence, p450-cyp2c19; series mostly up to 57.1 µM; activity, negative = inhibition: at the top concentration.
On to `O=S(=O)(c1ccccc1)N1CCC2(CCCN(c3ccccc3)C2)CC1`, for which the AC50 (as a rule, the midpoint of the concentration-response curve, whichever way the signal moves) is 1.58 µM (active).

As for `Cc1ccc(CSc2nnc(-c3ccncc3)n2CC2CCCO2)cc1` (stereo unspecified), the AC50 was 4.47 µM (active).

Turning to `CC(=C\C(=O)O)/C(=C/c1ccccc1)C(=O)O`, the “activity, negative = inhibition” value is 35.5%.

As to `CCOc1ccc(C2=Nn3c(nnc3-c3ccco3)SC2)cc1`, the AC50 was 3.16 µM (active).

As for `Cc1cc(NC(=O)NC(=O)c2ccc(F)cc2F)n[nH]1`, the AC50 is 11.2 µM (active).

Regarding `Cc1cccc(OCCn2c(S(=O)(=O)O)nc3ccccc32)c1`, the “activity, negative = inhibition” value was -37.5%.

With `CC(C)NC1(C(N)=O)CCN(Cc2ccccc2)CC1`, the activity, negative = inhibition is -1.03% [at 11.4 µM].

In the case of `CCSC1=C(C#N)C2(CCCCC2)C(C#N)=C(N)N1`, the AC50 was 5.01 µM (active).

`Cc1cc(=O)c2c(O)c(O)ccc2o1`: the “activity, negative = inhibition” value was -24.3%.

Take `CCSc1nnc(-c2ccc(Cl)cc2)c2ccccc12`: the AC50 was 6.31 µM (active).

In the case of `COc1ccc(OC)c(C(=O)CN2C(=O)NC(C)(c3ccccc3)C2=O)c1` (stereo unspecified), the AC50 was 0.224 µM (active).

For the compound `O=C(c1ccncc1)N1CCC[C@@]2(CCN(c3ccccn3)C2)C1`, the AC50 was 6.31 µM (active).

For `CCNc1ncc2nc(C)c(=O)n(C[C@H]3CCCO3)c2n1`, the “activity, negative = inhibition” value was 4.63%.

Consider `Oc1cc(O)cc(/C=C\c2ccc(O)c(O)c2)c1`, for which the “activity, negative = inhibition” value is -27.7%.

Take `CC(C)NC[C@H](O)COc1cccc2ccccc12`: the “activity, negative = inhibition” value was 0.306%.

As for `O=C(Nc1ccc(Cl)cc1)NC1CCCCC1`, the AC50 is 8.91 µM (active).

On to `Cn1nc(C(F)(F)F)c(/C=N/OCc2c(Cl)cccc2Cl)c1Cl`, for which the AC50 is 0.282 µM (active).

In the case of `COc1cccc(/C=N/NC(=O)CO/N=C(\C)c2cccs2)c1OC`, the AC50 was 12.6 µM (active).

On to `Cc1n[nH]c(C)c1S(=O)(=O)N1CCOCC1`, for which the “activity, negative = inhibition” value was 2.95%.

Consider `CCS(=O)(=O)N1CCC(C(=O)NCC2CCCO2)CC1` (stereo unspecified), for which the “activity, negative = inhibition” value was -8.97%.

With `COC(Cc1nnc(SC)n1-c1ccc(Cl)cc1)OC`, the “activity, negative = inhibition” value was -9.57%.

In the case of `COC(=O)[C@@]1(Cc2ccc(F)cc2)[C@@H]2C(=CC(=O)[C@H]2CC(=O)C(=O)N(C)C)CN1C(=O)c1ccccc1`, the concentration at half-maximal activity (AC50) was 25.1 µM (active).

As to `NNC(=O)c1ccc[n+](CCc2ccccc2)c1`, the activity, negative = inhibition was -21.6% [at 11.4 µM].

For `CC(=O)N=c1sccn1CC(=O)c1ccc([N+](=O)[O-])cc1`, the AC50 was 10 µM (active).

`COc1cccc(/C(O)=C2/C(=O)C(=O)N(c3cc(C)on3)C2c2cccs2)c1` (stereo unspecified): the “activity, negative = inhibition” value was -29.5%.

Turning to `CCOC(=S)NC(=O)c1sc2ccccc2c1Cl`, the AC50 was 3.16 µM (active).

For `c1ccc(-n2ncc3c2ncn2cnnc32)cc1`, the AC50 entry was “inactive”.

Regarding `C[N+](C)(C)CCCCCCCCCC[N+](C)(C)C`, the “activity, negative = inhibition” value is 35%.

As to `COc1ccc2[nH]cc(CCNc3ncnc4ccc(-c5ccccc5OC)cc34)c2c1`, the AC50 was 2 µM (active).

`Fc1cc2nc(-c3ccncc3)[nH]c2cc1F`: the AC50 was 7.08 µM (active).

On to `CCC(c1nnnn1CCOC)N1CCN(C(=O)c2ccco2)CC1` (stereo unspecified), for which the AC50 is 3.98 µM (active).

Take `COc1cc2c(cc1NC(=O)Nc1ccccc1)oc1ccccc12`: the AC50 was 3.55 µM (active).

Take `NOCC(=O)O`: the “activity, negative = inhibition” value is 26.6%.

For `COc1ccc(NC(=O)N2CC3(CCN(S(C)(=O)=O)CC3)C2)cc1`, the “activity, negative = inhibition” value is -23%.

For `CC1=N[C@@](C)(COC(=O)[C@]2(C)N[C@](C)(CO)CO2)COC1=O`, the activity, negative = inhibition is 40.4% [at 11.4 µM].

Turning to `Cc1noc(C)c1-c1cncnc1NC1CC1`, the “activity, negative = inhibition” value was -20.9%.

As to `COc1ccc(/C(O)=C2\C(=O)C(=O)N(c3cc(C)on3)C2c2ccc(OC)c(OC)c2)cc1OC` (stereo unspecified), the “activity, negative = inhibition” value was 1.84%.

For `CC[C@H](CN(C)C)C(=O)c1ccco1`, the activity, negative = inhibition was 8.39% [at 11.4 µM].

With `O=C(c1cc(-c2cccs2)on1)N1CCN(c2ccc(F)cc2)CC1`, the AC50 was 1.41 µM (active).

For the compound `COc1ccc(NC(=O)N2CCCC3(CCN(C(=O)c4cnccn4)CC3)C2)cc1`, the “activity, negative = inhibition” value was -10.3%.

Turning to `CCNc1ncc2nc(-c3ccc(F)cc3)c(=O)n(CCC#N)c2n1`, the “activity, negative = inhibition” value is -4.86%.

In the case of `Cc1ccc(S(=O)(=O)Oc2cc(S(=O)(=O)O)cc3cc(S(=O)(=O)O)cc(N)c23)cc1`, the activity, negative = inhibition was 7.86% [at 11.4 µM].

`CN1CC[C@@]2(CCN3CCc4c(oc5ccccc45)[C@@H]3C2)N(C)C1=O`: the “activity, negative = inhibition” value was -17.7%.

With `O=C(c1ccncc1)N1CCC2(CCCN(Cc3ccccc3)C2)CC1`, the “activity, negative = inhibition” value was -1.19%.

On to `COc1ccc2[nH]cc(CCNc3ncncc3-c3ccccc3CN(C)C)c2c1`, for which the AC50 was 10 µM (active).

As for `O=c1[nH][nH]c(C(F)(F)F)c1C=Nc1cccc(Cl)c1`, the “activity, negative = inhibition” value is 26.9%.
